Measurements as given in PubChem BioAssay (NCATS).
“And” between values parts separate entries of the source, which are not always exact repeats. Equal entries are not always repeated. Inconclusive results are not listed. The source made the active and inactive calls. Unless noted, the call rests on the fitted dose curve; in most records, active means well fitted curve in the direction sought with a large enough effect; inconclusive means small, poorly fitted or top-dose-only effect, or another doubt; inactive means no such curve, though single readings can be large; an effect the other way counts as inactive or inconclusive.

Columns and labels:
[1] = molecular target: Alpha-galactosidase A (Homo sapiens) (UniProt P06280); assay: Counterscreen for Glucocerebrosidase Inhibitors: qHTS Assay for Human alpha-Galactosidase at pH 4.5 (AID 992); further: 0% is about no effect
How it was run: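 Concentration-response curves (0.7 nM to 77 uM final) were modeled with the Hill equation to give AC50. Reactions: 2 nM enzyme, 80 uM fluorogenic alpha-galactoside, pH 4.5 citric acid buffer, 20 min, room temperature.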

[2] = qHTS Assay for Lipid Storage Modulators (AID 1519; calls by dose curve; on activity change, negative = inhibition: on the % scale 0 is the no-effect control and ±100 the full control effect); conditions: Drosophila S3 cells, BODIPY lipid droplet/cell ratio, laser cytometry, cells loaded with oleic acid
How it was run: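 Cells seeded at 5,000 per well were treated with compounds over a concentration series and loaded with oleic acid (400 uM, as added). Lipid droplet fluorescence (488 nm excitation, 500-530 nm channel) was read by laser-scanning cytometry and normalized to 20 uM Triacsin C.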

[3] = molecular target: DNA repair nuclease/redox regulator APEX1 (Homo sapiens) (UniProt P27695); assay: qHTS Validation Assay for Inhibitors of the Human Apurinic/apyrimidinic Endonuclease 1 (APE1) (AID 1705;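 further: TAMRA fluorescence gain over two minutes as APE1 cuts a quenched THF abasic duplex; on the % scale 0 is the no-effect control and ±100 the full control effect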)
How it was run: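 Endonuclease activity of human APE1 is followed as dequenching when the enzyme incises a tetrahydrofuran abasic site in a short duplex labelled 5'-TAMRA/3'-BHQ-2 (50 nM final), after 15 min enzyme–compound preincubation at room temperature.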

[4] = Counterscreen for APE1 Inhibitors: Fluorescent Dye Displacement Validation Assay (AID 1707);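 further: plate controls were ThO with dsDNA and no compound for no effect and ThO without dsDNA for full effect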
How it was run: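 Assay buffer: Tris-HCl pH7.5 with 50mM NaCl, 2 mM MgCl2, 0.01% Tween-20. Dye 250 nM, duplex 50 nM final. Readout: decrease in ThO endpoint fluorescence, 480 nm excitation, 540 nm emission.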

[5] = molecular target: alpha-glucosidase (Oryza sativa, rice) (UniProt Q653V4); assay: Counterscreen for Glucocerebrosidase Inhibitors: qHTS Assay for Rice alpha-Glucosidase at pH 5.0 (AID 997);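 further: 0% = full activity with enzyme and -100% = basal without enzyme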
How it was run: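 Rice alpha-glucosidase (4 nM final) with 400 uM 4-methylumbelliferyl-alpha-D-glucopyranoside in citrate buffer pH 5.0, 20 min at room temperature, stopped at pH 10; fluorescence 365/440 nm, compounds 0.7 nM–77 uM, AC50 from Hill fits.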

[6] = molecular target: Endonuclease 4 (Escherichia coli (strain K12)) (UniProt P0A6C1); assay: Counterscreen for APE1 Inhibitors: qHTS Validation Assay for Inhibitors of Endonuclease IV (AID 1708); further: on the % scale 0 is the no-effect control and ±100 the full control effect
How it was run: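 E. coli EndoIV at 2 nM final, preincubated 15 min at room temperature with compound, then 50 nM TAMRA/BHQ-2 THF abasic-site duplex added. Buffer: 50 mM Tris-HCl pH 7.5, 50 mM NaCl, 2 mM MgCl2, 1 mM DTT, 0.01% Tween-20. Kinetic fluorescence increase, third minus first read.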

[7] = qHTS for differential inhibitors of proliferation of Plasmodium falciparum line 7G8 (AID 1815);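 further: parasite growth measured after three days of incubation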; further: potency means the concentration at half of the fitted maximal effect;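 on activity change, negative = inhibition: plate controls were vehicle wells for no effect and reference inhibitor wells for full effect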
[8] = qHTS for differential inhibitors of proliferation of Plasmodium falciparum line GB4 (AID 1816); conditions: Potency: Plasmodium falciparum GB4 proliferation inhibition;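 further: parasite growth measured after 72 h incubation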; further: potency means the concentration at half of the fitted maximal effect;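 on activity change, negative = inhibition: 0% = vehicle DMSO and -100% = reference inhibitor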
[9] = qHTS for differential inhibitors of proliferation of Plasmodium falciparum line 3D7 (AID 1876); further: potency means the concentration at half of the fitted maximal effect
[10] = qHTS for differential inhibitors of proliferation of Plasmodium falciparum line Dd2 (AID 1882); conditions: Potency: Plasmodium falciparum Dd2 proliferation inhibition; further: nearly all actives have a fitted effect of over 65% in size; further: potency means the concentration at half of the fitted maximal effect;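 on activity change, negative = inhibition: plate controls were DMSO vehicle for no effect and 0.29 µM artemisinin for full effect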
How it was run: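 Dd2-infected erythrocytes (0.3% parasitemia, 2.5% hematocrit final) incubated with compound 72 h at 37 C, 5% CO2; lysed with saponin/Triton buffer containing SYBR Green I, incubated overnight in the dark, then read by fluorescence (485/535 nm). Normalized to 0.29 uM artemisinin and DMSO.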

[11] = qHTS for differential inhibitors of proliferation of Plasmodium falciparum line W2 (AID 1883); conditions: Potency: Plasmodium falciparum W2 proliferation inhibition;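 further: parasites grown with compound for 72 h before lysis and staining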; further: potency means the concentration at half of the fitted maximal effect;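 on activity change, negative = inhibition: 0% = vehicle wells and -100% = control inhibitor wells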
[12] = Cell Viability - LYMP2-020 (AID 986);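 further: plate controls were DMSO only for no effect and tetraoctylammonium bromide at 92 µM for full effect; nearly all actives have a fitted effect of over 55% in size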
How it was run: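 Human lymphoblastoid LYMP2-020 cells (2500/well) preincubated 5 h at 37 C, then treated 24 h at 37 C. Viability measured as intracellular ATP by CellTiter-Glo luminescence after 30 min at room temperature; AC50 from Hill fits.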

[13] = Cell Viability - LYMP2-022 (AID 987);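 further: 0% = DMSO alone and full effect = tetraoctylammonium bromide at 92 µM; nearly all actives have a fitted effect of over 55% in size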
How it was run: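 LYMP2-022 lymphoblastoid cells (2500/well, complete medium) were treated with compounds for 24 hours at 37 C; intracellular ATP was then read by CellTiter-Glo luminescence after 30 min at room temperature. AC50 values were derived from Hill-equation fits.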

[14] = Cell Viability - LYMP2-024 (AID 988);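 further: plate controls were DMSO only for no effect and 92 µM tetraoctylammonium bromide for full effect; nearly all actives have a fitted effect of over 60% in size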
How it was run: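 Human lymphoblastoid LYMP2-024 cells (2500/well) rested 5 hr, then treated with compound for 24 hr at 37 C in complete medium. Viability was measured as intracellular ATP by CellTiter-Glo luminescence. AC50 values came from Hill-equation fits.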

[15] = Cell Viability - LYMP2-026 (AID 989); further: on the % scale 0 is the no-effect control and ±100 the full control effect; nearly all actives have a fitted effect of over 50% in size
How it was run: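 Human lymphoblastoid LYMP2-026 cells, 2500/well, exposed to compound 24 h at 37 C in complete medium. Viability as intracellular ATP by CellTiter-Glo luminescence; AC50 from Hill fits of qHTS concentration-response.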

[16] = Cell Viability - LYMP1-002 - Assay at 40 hr (AID 994);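 further: 0% = DMSO only and full inhibition = 92 µM tetraoctylammonium bromide; nearly all actives have a fitted effect of over 60% in size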
How it was run: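 LYMP1-002 human lymphoblastoid cells (2500/well, complete medium) were treated with compounds for 40 hr at 37 C. Intracellular ATP was measured by CellTiter-Glo luminescence, and AC50 values came from Hill-equation fits of concentration-response data; tetraoctylammonium bromide was the positive control.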

[17] = qHTS for differential inhibitors of proliferation of Plasmodium falciparum line D10 (AID 1877);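 further: parasites grown with compound for 72 h before DNA staining; plate controls were vehicle wells for no effect and reference inhibitor wells for full effect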
[18] = qHTS for differential inhibitors of proliferation of Plasmodium falciparum line HB3 (AID 1886); conditions: Potency: Plasmodium falciparum HB3 proliferation inhibition;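 further: parasites grown with compound for 72 h before SYBR Green readout; plate controls were vehicle for no effect and reference inhibitor for full effect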
[19] = measured here: cell count channel max response
[20] = measured here: lipid channel max response

Sequence of Alpha-galactosidase A (Homo sapiens) (P06280 whole entry, looked up): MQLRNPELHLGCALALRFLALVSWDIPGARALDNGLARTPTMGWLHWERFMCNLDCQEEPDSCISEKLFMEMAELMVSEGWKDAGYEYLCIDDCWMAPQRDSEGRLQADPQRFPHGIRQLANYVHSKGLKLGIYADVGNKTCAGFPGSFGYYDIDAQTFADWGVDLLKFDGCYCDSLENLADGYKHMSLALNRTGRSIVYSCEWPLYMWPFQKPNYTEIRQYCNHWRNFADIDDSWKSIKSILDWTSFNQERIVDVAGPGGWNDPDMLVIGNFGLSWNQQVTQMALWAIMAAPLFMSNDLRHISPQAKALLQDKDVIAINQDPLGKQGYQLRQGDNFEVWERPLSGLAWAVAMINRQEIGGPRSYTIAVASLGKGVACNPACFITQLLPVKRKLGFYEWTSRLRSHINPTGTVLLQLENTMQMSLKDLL
Sequence of DNA repair nuclease/redox regulator APEX1 (Homo sapiens) (P27695 whole entry, looked up): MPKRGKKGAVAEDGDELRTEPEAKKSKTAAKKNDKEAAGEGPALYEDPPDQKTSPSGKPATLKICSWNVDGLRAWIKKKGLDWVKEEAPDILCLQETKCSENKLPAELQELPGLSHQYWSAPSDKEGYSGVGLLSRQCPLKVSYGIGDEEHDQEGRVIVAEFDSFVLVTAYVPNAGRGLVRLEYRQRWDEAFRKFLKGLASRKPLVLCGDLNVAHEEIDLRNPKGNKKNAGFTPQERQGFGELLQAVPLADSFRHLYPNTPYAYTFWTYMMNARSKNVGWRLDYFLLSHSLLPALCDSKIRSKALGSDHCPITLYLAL

OCCN1CCN(CCCN2c3ccccc3Sc3ccc(C(F)(F)F)cc32)CC1
-9.92% and 24.4% and 4.08%: max response [2, 19]
-13.1% and 36.3% and -0.526%: max response [2, 20]
inactive: outcome [1] | activity change, negative = inhibition ([2]; at 25.7 µM (top of the series)) -3.93% | activity change, negative = inhibition ([2]; at 57.5 µM (top of the series)) 8.5% and -2.13% | Potency [3] | Potency [4]

CNCCCC12CCC(c3ccccc31)c1ccccc12
inactive: outcome [1] | outcome [5] | activity change, negative = inhibition ([2]; at 25.7 µM (top of the series)) -2.57% | activity change, negative = inhibition ([2]; at 57.5 µM (top of the series)) -1.14% and 2.05% | Potency [3] | Potency [4] | Potency [6]
-12.7% and 1.78% and 3.8%: max response [2, 19]
active: Potency [7] 11.2 µM | Potency [8] 8.91 µM | Potency [9] 10 µM | Potency [10] 11.2 µM | Potency [11] 5.01 µM
-13.9% and 1.75% and 6.48%: max response [2, 20]

Cn1c(=O)c2c(ncn2C)n(C)c1=O
17.2% and -15.6%: max response [2, 20]
inactive: outcome [12] | outcome [13] | outcome [14] | outcome [15] | outcome [1] | Potency [16] | activity change, negative = inhibition ([2]; at 57.5 µM (top of the series)) 9.95% and -17.6% | Potency [3] | Potency [4] | Potency [6] | Potency [7] | Potency [8] | Potency [9] | Potency [17] | Potency [10] | Potency [11] | Potency [18]
6.09% and -15.3%: max response [2, 19]

Nc1ccn([C@H]2CC[C@@H](CO)O2)c(=O)n1
-7.59% and -3.68%: max response [2, 19]
inactive: outcome [12] | outcome [13] | outcome [14] | outcome [15] | outcome [1] | Potency [16] | outcome [5] | activity change, negative = inhibition ([2]; at 57.5 µM (top of the series)) 0.404% and -0.834% | Potency [3] | Potency [4] | Potency [6] | Potency [7] | Potency [8] | Potency [9] | Potency [17] | Potency [10] | Potency [11] | Potency [18]
-4.32% and -4.82%: max response [2, 20]
